In the library only some 2.3% were active in any assay of this set; here they are far more common.
CHRM1 PAM: positive allosteric modulators of human M1 muscarinic receptor; P11229; CHO-K1 hM1, Fluo-8 calcium fluorescence, ACh EC20; 0% = ACh EC20, 100% = maximal ACh; activation, % at 3 µM; 0.088% of 360,000 active; in the data active means activation above about 19%, passing the limit was not always enough
Target sequence (P11229 whole entry, looked up): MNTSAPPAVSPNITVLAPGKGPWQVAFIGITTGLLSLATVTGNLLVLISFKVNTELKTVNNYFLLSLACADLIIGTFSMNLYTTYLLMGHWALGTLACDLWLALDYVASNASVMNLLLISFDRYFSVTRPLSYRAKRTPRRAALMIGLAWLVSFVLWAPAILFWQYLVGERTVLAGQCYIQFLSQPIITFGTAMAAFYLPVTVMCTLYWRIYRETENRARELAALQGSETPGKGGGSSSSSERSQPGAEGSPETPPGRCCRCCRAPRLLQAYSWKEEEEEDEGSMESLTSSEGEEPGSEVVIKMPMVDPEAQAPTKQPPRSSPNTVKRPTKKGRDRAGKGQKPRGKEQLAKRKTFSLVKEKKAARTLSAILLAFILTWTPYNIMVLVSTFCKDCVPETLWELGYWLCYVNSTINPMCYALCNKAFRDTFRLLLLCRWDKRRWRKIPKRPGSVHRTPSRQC
CHO-K1 Ca antag: M1 antagonist counterscreen hit in parental CHO-K1 cells. ATP-induced calcium, Fluo-8 fluorescence. 0.6% of 360,000 active. inhibition, % at 3 µM. AID 602250;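 active means inhibition above a per-plate cutoff, the plate's mean sample inhibition plus 3 SD, cut at about 24% in these data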;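 further: 0% = DMSO plus EC80 ATP and 100% = DMSO alone without ATP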
CHRM1 antagonist: blocks human M1 muscarinic receptor | P11229 | CHO-K1 hM1, Fluo-8 calcium fluorescence, ACh EC80 antagonist | inhibition, % at 3 µM | 1.3% of 360,000 active | AID 588852;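 active means percent inhibition above its own plate's cutoff, namely the mean of that plate's compound wells plus 3 SD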;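 further: peak over basal fluorescence ratio during 140 s after agonist addition; 0% = ACh EC80 plus DMSO and 100% = DMSO alone without agonist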
M1 ag: human M1 muscarinic receptor agonism | CHO-K1 hM1, Fluo-8 calcium fluorescence, agonist mode; 0% DMSO, 100% acetylcholine EC100 | activation, % at 3 µM | 0.33% of 360,000 active | P11229 | AID 588814;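 active means activation above the run's mean compound activation plus 3 SD, cut at about 16% in these data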;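 further: peak over basal fluorescence ratio within a 140 s kinetic read after compound addition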
M1 PAM parental: nonselective activator or artifact in parental CHO-K1 calcium assay; ATP EC20, Fluo-8 calcium fluorescence; 0% at ATP EC20, 100% at ATP max; activation, % at 3 µM; 0.02% of 360,000 active; AID 602247;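 active means activation above the run cutoff, the mean activation of all test compounds plus 3 SD, cut at about 40% in these data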;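 further: peak over basal fluorescence ratio in a 140 s read after ATP addition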
M1 ag parental: M1 agonist counterscreen hit in parental CHO-K1 cells; Fluo-8 calcium fluorescence; scaled to maximal ATP response, vehicle zero; 0.48% of 360,000 active; AID 602248; activation, % at 3 µM; in the data active means activation above about 15%;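 further: untransfected CHO-K1 host cells lacking M1 receptor as counterscreen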
Numbers without * were called inactive; / = not tested or not shown.

SMILES | CHRM1 PAM | CHO-K1 Ca antag | CHRM1 antagonist | M1 ag | M1 PAM parental | M1 ag parental
CC(=O)Cc1nsc(NC(=O)c2cn(-c3ccccc3)nc2-c2ccc(Br)cc2)n1 | 12.7 | 24.7* | -11.8 | -3.4 | -5.3 | -0.1
COc1ccc(Oc2c(C)oc3c(CN(C)C)c(O)ccc3c2=O)cc1 | -21.6 | -14.6 | 32.0* | -14.0 | 10.5 | 0.4
Cc1cc(C(=S)N2CCOCC2)c(C)n1-c1ccc(Cl)cc1 | -25.1 | -3.0 | 29.1* | -8.3 | 18.8 | 1.9
Cc1ccc(Nc2nc(NCc3cccs3)nc3ccsc23)c(C)c1 | -15.2 | 8.3 | 13.3 | 5.6 | 8.0 | 6.6
O=C(CN1CCN(c2ccc(F)cc2)CC1)N1N=CCC1c1ccccc1 (stereo not drawn) | 9.3 | -5.3 | 102.8* | -11.7 | 4.6 | 1.6
CC1CN(CC(=O)Nc2nc3ccccc3s2)CC(C)O1 (stereo not drawn) | 6.8 | -7.4 | -13.9 | -1.8 | 18.6 | 1.5
CC(C#N)(Cc1ccccc1)Nc1ccccc1 (stereo not drawn) | 8.3 | 0.5 | -5.0 | -1.9 | 4.5 | 1.2
CN(C)c1ncc(CN2CCC(CO)(CCCc3ccccc3)CC2)s1 | 3.5 | -7.6 | -11.1 | 20.4* | -1.8 | 0.2
Cc1ccc(C)c(OCCn2cc(C(=O)O)c3ccccc32)c1 | -5.5 | -7.2 | 0.2 | -0.7 | 13.8 | 5.1
CC(=O)c1ccc(NC(=O)CNC2CCCCC2)cc1 | 6.9 | 1.2 | -10.6 | -7.5 | 1.9 | 20.0*
CCc1nc(SCC(=O)NCCc2ccccc2)c2oc3ccccc3c2n1 | 0.0 | -11.8 | -1.7 | -3.5 | 24.7 | 0.7
CC1(C(=O)NCc2cccc(Cl)c2)Cc2c(-c3ccc4c(c3)OCO4)ccnc2O1 (stereo not drawn) | 2.1 | -11.0 | -10.6 | -6.8 | 10.4 | 0.6
O=C(NCCc1ccc(Cl)cc1)C1CCCN1C(=O)Nc1ccccc1 (stereo not drawn) | 18.0 | -2.4 | -19.4 | -2.8 | 13.1 | 0.0
Cc1nnc2n(c1=O)C(CS(=O)(=O)c1ccc3ccccc3c1)CS2 (stereo not drawn) | 7.4 | 5.8 | -7.9 | -5.0 | 10.5 | 15.2*
O=C(c1ccccc1)c1ccc(OCC(O)CNCc2ccc(Cl)cc2)cc1 (stereo not drawn) | 1.6 | 0.9 | 1.8 | 1.6 | 8.3 | 18.1*
O=C(CCCOC(=O)c1ccc(O)cc1O)c1ccc(Br)cc1 | -12.3 | 9.3 | 19.2* | 0.4 | -8.2 | 6.7
O=C(Nc1cccc(F)c1)C1CCN(S(=O)(=O)c2cccc3nonc23)CC1 | -10.6 | -16.1 | 2.7 | 2.6 | 2.3 | 20.4*
Cc1cc(OCC(=O)Nc2ccncc2)ccc1Cl | -11.1 | 35.2* | 28.0 | 2.4 | -19.0 | 10.3
Cc1cc(NC(=O)COc2ccc(Cl)cc2Cl)n(-c2ccccc2)n1 | -1.4 | 10.3 | 0.3 | -3.3 | -2.7 | 0.6
CN1/C(=C\C(=O)CSc2ncn[nH]2)C(C)(C)c2ccccc21 | -9.0 | 25.9* | 20.0 | -0.8 | -11.4 | 4.0
NC(=O)c1ccsc1NC(=O)CN1CCN(S(=O)(=O)c2ccccc2C(F)(F)F)CC1 | -15.3 | -14.4 | 23.8 | 4.1 | 13.1 | 16.1*
C/C(=N\NC(N)=S)c1ccc(-n2ccnc2)cc1 | 28.8* | -9.5 | -0.4 | -1.7 | 7.1 | 1.2
Cc1nn(-c2ccccc2)c(Cl)c1C(=O)Nc1nnc(C2CCCC2)s1 | -1.7 | -6.5 | -17.9 | -3.3 | 3.3 | -0.1
COc1ccc(/C=C/C(=O)OCC(=O)Nc2cc(C(N)=O)cc(C(N)=O)c2)cc1 | 10.8 | 24.8* | -7.5 | -7.3 | -15.3 | 10.6
COc1ccc(NS(=O)(=O)c2cccc(C(=O)NCC(c3ccccc3OC)N3CCCC3)c2)cc1 (stereo not drawn) | -24.7 | -7.2 | 81.8* | -6.2 | 7.7 | 1.9
SMILES | CHRM1 PAM | CHO-K1 Ca antag | CHRM1 antagonist | M1 ag | M1 PAM parental | M1 ag parental
COc1ccc(NC(=S)N(CCCN2CCCC2)Cc2cccs2)cc1 | -22.6 | -15.9 | 55.2* | -8.1 | 17.4 | 1.1
O=C(c1ccco1)c1coc2c1cc(O)c1ccccc12 | 0.1 | 3.7 | 2.4 | -2.3 | -2.2 | 0.6
COc1cc(-c2n[nH]c(=S)n2/N=C/c2cccn2C)cc(OC)c1OC | -25.6 | -1.3 | 38.6* | 64.1* | 2.3 | 22.4*
CC(=O)N1CCc2cc(S(=O)(=O)NC3CCCc4ccccc43)ccc21 (stereo not drawn) | -10.4 | 33.7* | 23.1 | 3.3 | -8.0 | 4.6
CCCNC(=O)c1cc(C2CCCCN2C(=O)OCCF)on1 (stereo not drawn) | 10.2 | -10.1 | -12.2 | -7.6 | 17.7 | 1.1
CC(=O)Nc1ccc(Sc2ncccc2C(=O)Nc2ccc(OC(F)(F)F)cc2)cn1 | -20.5 | 58.7* | 64.2* | 65.8* | -9.7 | 52.9*
COc1cc(=O)n(C)c2cc(N(C)C)ccc12 | 20.0* | -11.6 | -15.6 | -3.6 | 19.2 | 0.2
CC1=CC(C)(C)N(C(=O)c2ccccc2)c2ccc(C)cc21 | 5.8 | -1.6 | -8.2 | 27.7* | 31.1 | 9.9
Cc1cccc(Cl)c1OCCCN1CCOCC1 | 2.6 | -8.0 | 32.2* | -2.9 | 6.3 | 0.3
O=C(CNCCc1ccc(F)cc1)Nc1cc(F)ccc1F | 12.7 | -1.8 | -9.7 | 0.7 | 20.3 | 10.1
N#Cc1ccc(C(=O)OCC(=O)NC(=O)NCc2ccccc2)cc1 | 3.5 | -4.7 | 1.9 | -2.1 | -0.2 | 1.7
CC1CCCN(C(=O)N2c3ccccc3Sc3ccccc32)C1 (stereo not drawn) | -10.5 | -3.2 | 3.4 | -8.3 | 4.4 | -0.1
CC(O)(C#CCN1CCCCC1)c1ccccc1 (stereo not drawn) | -18.7 | -2.5 | 29.7 | -8.1 | -1.1 | -0.2
CC(=O)NC(CC(=O)NNC(=O)c1cc2ccccc2cc1O)c1ccccc1 (stereo not drawn) | 2.4 | -14.7 | -3.1 | -1.4 | 10.8 | 0.9
COc1ccc(N2C(=O)CC(N(CCc3ccccc3)C(=O)/C=C/C(=O)O)C2=O)cc1 (stereo not drawn) | 2.5 | -14.7 | 3.5 | -8.4 | 1.9 | 0.2
COc1cccc(C(=O)NCCS(=O)(=O)NCc2ccco2)c1 | 7.3 | 36.8* | -13.8 | -2.9 | 8.3 | 0.7
CCOc1cc(S(=O)(=O)NC2CCCCC2)ccc1F | 0.2 | 6.8 | 4.0 | -5.1 | 10.0 | 24.3*
C=CCn1c(=S)sc2c(=O)[nH]cnc21 | 7.1 | -6.7 | -16.9 | -0.2 | 10.2 | 0.7
COCCN(C(=O)c1ccco1)C(C(=O)NC1CCCC1)c1cccs1 (stereo not drawn) | 2.6 | 24.7* | -1.9 | -2.7 | -6.3 | -0.1
C=CCOc1ccc(/C=C\c2nc(O)c([N+](=O)[O-])c(=O)[nH]2)cc1OC | 0.1 | -6.4 | -7.8 | -4.3 | 2.1 | 0.2
COc1ccc(C(CNC(=O)c2cccc(S(=O)(=O)Nc3ccc(F)cc3)c2)N2CCCC2)cc1 (stereo not drawn) | 7.0 | 4.0 | -13.9 | -5.8 | 18.6 | 2.1
O=C(O)c1ccccc1NC(=O)C1CCN(S(=O)(=O)c2cccc3nsnc23)CC1 | 11.1 | -7.7 | -14.5 | -0.7 | 10.4 | -0.3
